From PubChem BioAssay (Tox21)
“And” between values parts separate entries of the source, which are not always exact repeats. Identical values can stand only once. Results filed as inconclusive are left out. Entries that show only a call come without a potency. Some compounds were tested as several samples or in several runs, with calls that do not always agree. The source made the active and inactive calls. Unless noted, the call rests on the fitted dose curve; in most records, active means well fitted curve in the direction sought with a large enough effect in the repeat runs; inconclusive means weak or mixed curves; inactive means no such curve, though single readings can be large; an effect the other way counts as inactive or inconclusive.

Tests used:
[1] = molecular target: Acetylcholinesterase (Homo sapiens) (UniProt P22303); assay: Acetylcholinesterase (AChE) small molecule antagonists: fluorescence cell-based qHTS assay (AID 1347398; calls by dose curve; further: nearly all actives have a fitted effect of over 50% in size); conditions: Potency: AChE activity
Procedure, shortened: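 Read-out is Thiolite Green fluorescence at Ex/Em = 490/520 nm, formed by reaction with thiocholine released when cellular AChE in SH-SY5Y cells hydrolyzes acetylthiocholine. Compounds were preincubated 30 min at 37 C before substrate.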

[2] = molecular target: Acetylcholinesterase (Homo sapiens) (UniProt P22303); assay: Acetylcholinesterase (AChE) small molecule antagonists: enzyme-based qHTS assay with human liver microsomes (AID 1347399; calls by dose curve; further: nearly all actives have a fitted effect of over 60% in size); conditions: Potency: qHTS inhibition
Procedure, shortened: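 Recombinant human AChE (50 mU/mL in the enzyme mix) and human liver microsomes (0.25 mg/mL final) were preincubated with compound and NADPH (0.25 mg/mL final) for 30 min at 37 C. Acetylthiocholine/DTNB was then added; thiocholine was read colorimetrically after 10 min at room temperature.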

[3] = molecular target: Cytochrome P450 2D6 (Homo sapiens) (UniProt P10635); assay: Cytochrome P450 Family 2 Subfamily D Member 6 (CYP2D6) small molecule antagonists: luciferase reporter qHTS assay (AID 1671196); further: nearly all actives have a fitted effect of over 50% in size
Procedure, shortened: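 Inhibition of CYP2D6 was gauged by loss of luminescence, since light produced tracks the luciferin generated from a proluciferin substrate. A 10 min room-temperature preincubation preceded 1 h NADPH-supported turnover.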

[4] = molecular target: Cytochrome P450 2C19 (Homo sapiens) (UniProt P33261); assay: Cytochrome P450 Family 2 Subfamily C Member 19 (CYP2C19) small molecule antagonists: luciferase reporter qHTS assay (AID 1671197); further: nearly all actives have a fitted effect of over 65% in size
Procedure, shortened: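 Compounds were tested on CYP2C19 activity via proluciferin conversion to luciferin. The 37C, 1 h reaction followed NADPH addition; detection reagent stopped it.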

[5] = molecular target: Cytochrome P450 2C9 (Homo sapiens) (UniProt P11712); assay: Cytochrome P450 Family 2 Subfamily C Member 9 (CYP2C9) small molecule antagonists: luciferase reporter qHTS assay (AID 1671198); further: nearly all actives have a fitted effect of over 50% in size
Procedure, shortened: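 Enzyme-substrate mix preincubated with compound 10 min at room temperature; reaction started with NADPH regeneration solution, 1 h 37C. Luminescent luciferin product read after 20 min detection reagent.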

[6] = molecular target: Cytochrome P450 1A2 (Homo sapiens) (UniProt P05177); assay: Cytochrome P450 Family 1 Subfamily A Member 2 (CYP1A2) small molecule antagonists: luciferase reporter qHTS assay (AID 1671199); further: nearly all actives have a fitted effect of over 50% in size
Procedure, shortened: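 Signal from luciferin formed by CYP1A2 from a proluciferin substrate is read as luminescence, expressed in relative luminescence units. Compounds sit with enzyme 10 min, NADPH-driven reaction runs 1 h, all at room temperature.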

[7] = molecular target: Voltage-gated inwardly rectifying potassium channel KCNH2 (Homo sapiens) (UniProt Q12809); assay: Human Ether-a-go-go-Related Gene (hERG) channel small molecule antagonists: fluorescence cell-based qHTS assay (AID 1671200); further: nearly all actives have a fitted effect of over 50% in size
Procedure, shortened: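 Thallium flux as potassium surrogate: FluxOR II dye loaded 1 h at room temperature into hERG-expressing U2OS cells, then stimulus buffer added after 10 min. Kinetic 480 nm excitation/540 nm emission read, 2 min.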

[8] = molecular target: Cytochrome P450 3A4 (Homo sapiens) (UniProt P08684); assay: Cytochrome P450 Family 3 Subfamily A Member 4 (CYP3A4) small molecule antagonists: luciferase reporter qHTS assay (AID 1671201); further: nearly all actives have a fitted effect of over 50% in size
Procedure, shortened: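 Recombinant human CYP3A4 converts a proluciferin substrate to luciferin over 1 h at room temperature after NADPH regeneration solution is added (compound preincubated 10 min); detection reagent stops reaction, luminescence read 20 min later as relative units.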
Potency means the concentration at half of the fitted maximal effect.

Chain of Acetylcholinesterase (Homo sapiens) (P22303 whole entry, looked up): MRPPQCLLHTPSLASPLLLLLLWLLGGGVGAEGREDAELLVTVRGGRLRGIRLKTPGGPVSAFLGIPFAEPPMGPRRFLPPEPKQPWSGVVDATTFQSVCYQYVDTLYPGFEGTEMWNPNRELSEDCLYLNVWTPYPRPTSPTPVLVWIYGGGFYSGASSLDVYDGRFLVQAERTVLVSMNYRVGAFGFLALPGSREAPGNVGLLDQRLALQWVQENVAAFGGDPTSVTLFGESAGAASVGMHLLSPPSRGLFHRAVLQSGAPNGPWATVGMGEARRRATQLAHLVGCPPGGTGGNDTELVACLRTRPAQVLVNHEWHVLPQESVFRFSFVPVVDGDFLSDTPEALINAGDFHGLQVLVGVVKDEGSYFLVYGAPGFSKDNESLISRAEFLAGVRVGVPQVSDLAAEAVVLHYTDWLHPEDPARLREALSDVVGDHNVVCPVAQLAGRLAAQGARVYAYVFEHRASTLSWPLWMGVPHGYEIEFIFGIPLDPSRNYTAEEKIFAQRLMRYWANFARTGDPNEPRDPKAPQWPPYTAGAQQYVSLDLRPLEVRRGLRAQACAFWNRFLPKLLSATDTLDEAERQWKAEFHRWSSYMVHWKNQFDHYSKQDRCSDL
Chain of Cytochrome P450 2C19 (Homo sapiens) (P33261 whole entry, looked up): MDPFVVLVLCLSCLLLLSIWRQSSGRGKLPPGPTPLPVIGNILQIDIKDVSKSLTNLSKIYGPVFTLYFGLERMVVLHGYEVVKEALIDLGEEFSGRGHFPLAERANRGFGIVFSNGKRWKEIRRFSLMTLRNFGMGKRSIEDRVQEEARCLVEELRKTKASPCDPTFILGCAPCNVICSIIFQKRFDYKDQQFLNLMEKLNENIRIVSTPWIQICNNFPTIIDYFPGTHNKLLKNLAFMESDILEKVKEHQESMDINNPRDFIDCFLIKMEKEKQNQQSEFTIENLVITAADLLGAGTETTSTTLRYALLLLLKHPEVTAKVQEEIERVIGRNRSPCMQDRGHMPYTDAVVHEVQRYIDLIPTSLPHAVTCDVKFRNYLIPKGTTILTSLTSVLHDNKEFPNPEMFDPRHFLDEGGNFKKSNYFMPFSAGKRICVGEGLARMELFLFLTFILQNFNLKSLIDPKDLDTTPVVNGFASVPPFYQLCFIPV
Chain of Cytochrome P450 2D6 (Homo sapiens) (P10635 whole entry, looked up): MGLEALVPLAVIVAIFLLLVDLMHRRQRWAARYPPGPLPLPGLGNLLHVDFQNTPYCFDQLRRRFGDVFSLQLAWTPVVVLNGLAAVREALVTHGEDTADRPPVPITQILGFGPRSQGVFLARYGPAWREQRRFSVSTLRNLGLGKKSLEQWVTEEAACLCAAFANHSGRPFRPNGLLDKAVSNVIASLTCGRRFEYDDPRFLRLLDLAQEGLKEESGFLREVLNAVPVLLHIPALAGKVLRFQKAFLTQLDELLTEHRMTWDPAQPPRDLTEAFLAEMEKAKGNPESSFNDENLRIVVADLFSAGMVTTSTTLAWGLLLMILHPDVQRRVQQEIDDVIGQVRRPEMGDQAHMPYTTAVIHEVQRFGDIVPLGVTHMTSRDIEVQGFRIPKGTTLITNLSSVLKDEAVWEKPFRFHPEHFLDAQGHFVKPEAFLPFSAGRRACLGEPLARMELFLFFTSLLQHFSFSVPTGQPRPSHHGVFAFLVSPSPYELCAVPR
Chain of Cytochrome P450 1A2 (Homo sapiens) (P05177 whole entry, looked up): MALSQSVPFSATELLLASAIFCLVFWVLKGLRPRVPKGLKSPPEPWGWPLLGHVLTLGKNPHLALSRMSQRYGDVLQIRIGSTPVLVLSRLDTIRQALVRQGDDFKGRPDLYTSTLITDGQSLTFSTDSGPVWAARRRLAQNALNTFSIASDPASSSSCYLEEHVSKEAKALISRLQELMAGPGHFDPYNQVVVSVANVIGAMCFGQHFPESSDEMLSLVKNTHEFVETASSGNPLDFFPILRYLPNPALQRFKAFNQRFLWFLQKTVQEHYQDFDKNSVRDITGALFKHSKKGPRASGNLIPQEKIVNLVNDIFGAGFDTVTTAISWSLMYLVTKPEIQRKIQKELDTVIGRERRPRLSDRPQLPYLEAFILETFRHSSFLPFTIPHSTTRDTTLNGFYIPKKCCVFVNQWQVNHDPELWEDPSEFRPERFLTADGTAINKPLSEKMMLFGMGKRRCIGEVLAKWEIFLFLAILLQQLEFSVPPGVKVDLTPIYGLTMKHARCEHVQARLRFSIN
Chain of Cytochrome P450 2C9 (Homo sapiens) (P11712 whole entry, looked up): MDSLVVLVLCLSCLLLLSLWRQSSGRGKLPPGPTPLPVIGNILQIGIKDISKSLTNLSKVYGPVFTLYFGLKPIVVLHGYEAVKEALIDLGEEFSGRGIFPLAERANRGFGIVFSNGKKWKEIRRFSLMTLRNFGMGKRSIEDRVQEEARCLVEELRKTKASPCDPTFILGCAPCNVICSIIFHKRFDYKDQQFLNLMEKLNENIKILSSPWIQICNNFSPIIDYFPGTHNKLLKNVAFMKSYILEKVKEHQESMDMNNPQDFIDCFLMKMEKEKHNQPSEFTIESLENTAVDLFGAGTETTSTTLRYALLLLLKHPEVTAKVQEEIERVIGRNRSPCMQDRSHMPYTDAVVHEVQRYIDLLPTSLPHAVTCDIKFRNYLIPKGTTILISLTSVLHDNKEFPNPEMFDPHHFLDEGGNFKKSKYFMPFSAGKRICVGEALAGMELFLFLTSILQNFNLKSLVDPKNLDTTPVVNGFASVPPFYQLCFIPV
Chain of Voltage-gated inwardly rectifying potassium channel KCNH2 (Homo sapiens) (Q12809 whole entry, looked up): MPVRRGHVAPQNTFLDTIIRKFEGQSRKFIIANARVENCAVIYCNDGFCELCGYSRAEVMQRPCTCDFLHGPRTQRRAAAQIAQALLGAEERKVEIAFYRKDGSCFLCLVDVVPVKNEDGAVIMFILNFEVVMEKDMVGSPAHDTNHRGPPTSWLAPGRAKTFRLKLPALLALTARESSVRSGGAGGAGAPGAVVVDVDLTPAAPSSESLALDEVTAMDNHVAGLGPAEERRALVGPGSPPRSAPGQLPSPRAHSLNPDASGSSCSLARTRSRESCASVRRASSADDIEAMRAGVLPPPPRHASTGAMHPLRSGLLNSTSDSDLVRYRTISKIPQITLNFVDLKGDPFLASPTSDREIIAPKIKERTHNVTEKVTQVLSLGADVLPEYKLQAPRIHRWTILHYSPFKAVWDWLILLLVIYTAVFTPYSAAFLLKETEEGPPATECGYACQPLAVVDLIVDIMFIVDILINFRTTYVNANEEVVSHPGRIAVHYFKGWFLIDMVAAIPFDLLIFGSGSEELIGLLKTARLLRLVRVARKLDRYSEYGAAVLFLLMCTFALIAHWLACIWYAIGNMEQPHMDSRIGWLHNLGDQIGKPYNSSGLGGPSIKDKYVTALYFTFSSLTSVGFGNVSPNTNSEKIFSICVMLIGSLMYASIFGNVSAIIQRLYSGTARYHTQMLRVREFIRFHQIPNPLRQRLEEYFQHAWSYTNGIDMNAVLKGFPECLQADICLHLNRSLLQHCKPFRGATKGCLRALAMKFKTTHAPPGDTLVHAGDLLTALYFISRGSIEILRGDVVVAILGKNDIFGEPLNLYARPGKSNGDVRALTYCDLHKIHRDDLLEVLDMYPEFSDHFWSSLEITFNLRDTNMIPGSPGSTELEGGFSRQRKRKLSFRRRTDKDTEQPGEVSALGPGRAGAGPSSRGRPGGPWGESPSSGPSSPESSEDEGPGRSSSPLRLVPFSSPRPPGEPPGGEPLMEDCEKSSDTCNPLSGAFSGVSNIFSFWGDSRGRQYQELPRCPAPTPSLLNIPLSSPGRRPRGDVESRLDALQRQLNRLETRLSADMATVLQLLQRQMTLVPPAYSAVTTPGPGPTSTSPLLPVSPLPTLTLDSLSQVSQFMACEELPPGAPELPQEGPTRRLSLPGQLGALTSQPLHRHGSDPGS
Chain of Cytochrome P450 3A4 (Homo sapiens) (P08684 whole entry, looked up): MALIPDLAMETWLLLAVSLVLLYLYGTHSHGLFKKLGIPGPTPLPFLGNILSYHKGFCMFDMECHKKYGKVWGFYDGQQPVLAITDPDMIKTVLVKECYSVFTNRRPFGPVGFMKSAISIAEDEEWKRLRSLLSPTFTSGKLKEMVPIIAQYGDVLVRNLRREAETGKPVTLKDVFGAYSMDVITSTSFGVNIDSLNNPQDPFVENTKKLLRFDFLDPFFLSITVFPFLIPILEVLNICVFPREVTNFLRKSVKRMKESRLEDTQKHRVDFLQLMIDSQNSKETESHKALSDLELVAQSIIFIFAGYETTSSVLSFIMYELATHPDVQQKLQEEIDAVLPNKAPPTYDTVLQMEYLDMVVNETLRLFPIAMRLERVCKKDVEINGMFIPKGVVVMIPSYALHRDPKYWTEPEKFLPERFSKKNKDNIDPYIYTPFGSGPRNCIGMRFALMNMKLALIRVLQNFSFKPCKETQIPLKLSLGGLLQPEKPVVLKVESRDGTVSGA

SMILES | Potency [1] | Potency [2] | Potency [3] | Potency [4] | Potency [5] | Potency [6] | Potency [7] | Potency [8]
Oc1ccc(Cl)cc1Cc1ccccc1 | inactive | inactive | 67.8 µM (active) and inactive | 3.56 µM (active) and 1.61 µM (active) and 2.19 µM (active) | 25.2 µM (active) and 12.1 µM (active) and 9.77 µM (active) | 44.8 µM (active) and 33 µM (active) and 30.9 µM (active) | inactive | inactive
NC(=O)CN1CCCC1=O | inactive | inactive | inactive | inactive | inactive | inactive | inactive | inactive
CC(C)COC(=O)c1ccccc1C(=O)OCC(C)C | inactive | inactive | inactive | 10 µM (active) and 11.2 µM (active) | 28.3 µM (active) and 11.2 µM (active) | 12.6 µM (active) and 8.94 µM (active) |  | 
CNC(=S)S | inactive | inactive | inactive | 38.9 µM (active) | 61.7 µM (active) | inactive | inactive | inactive
O=C1CCCO1 | inactive | inactive | inactive | inactive | inactive | 34.7 µM (active) and inactive | inactive | inactive
Nc1ccc2ccccc2c1 | inactive | inactive | 24.3 µM (active) and 15.9 µM (active) | 9.69 µM (active) and 31.7 µM (active) | 27.3 µM (active) and 31.7 µM (active) | 1.72 µM (active) and 2 µM (active) | inactive | 
CC(C)Nc1nc(Cl)nc(NC(C)C)n1 | inactive and 31.7 µM (active) | inactive | inactive | inactive and 35.6 µM (active) | inactive | 10 µM (active) and 20 µM (active) | inactive | inactive
CCNc1nc(Cl)nc(NC(C)(C)C#N)n1 | inactive | inactive | inactive | inactive | inactive | 39.9 µM (active) | inactive | 
CN(C)c1nc(=O)n(C2CCCCC2)c(=O)n1C | inactive | inactive | inactive | inactive | inactive | inactive | inactive | inactive
CCC[CH2][Sn]([Cl])([Cl])[CH2]CCC | inactive | inactive | 36 µM (active) | 8.07 µM (active) and 22.4 µM (active) | 36 µM (active) | inactive | 39.4 µM (active) and 17.4 µM (active) | inactive
CN(C)P(=O)(N(C)C)N(C)C | inactive | inactive | inactive | inactive | inactive | inactive | inactive | inactive
ClC(Cl)=C(Cl)C(Cl)=C(Cl)Cl | inactive | inactive | inactive | inactive | inactive | inactive | inactive | inactive
CC1CC(=O)O1 (stereo not drawn) | inactive | inactive | inactive | inactive | inactive | inactive | inactive | 
CCOS(=O)(=O)OCC | inactive | inactive | inactive | 79.8 µM (active) and inactive | 71.1 µM (active) and inactive | 35.6 µM (active) and inactive | inactive | 
Oc1ccc(Cl)cc1Cl | inactive | inactive | inactive | 70.5 µM (active) and inactive | inactive | 35.3 µM (active) and 39.9 µM (active) | inactive | inactive
Brc1ccc(Br)cc1 | inactive | inactive | inactive | inactive | inactive | inactive | inactive | 
CC(C)(C#N)N=NC(C)(C)C#N | inactive | inactive | inactive | inactive | inactive | inactive | inactive | inactive
CCC[CH2][Sn]([Cl])([CH2]CCC)[CH2]CCC | inactive | inactive | 634 nM (active) and 2 µM (active) | 2.01 µM (active) and 2.24 µM (active) | 14.2 µM (active) and 15.9 µM (active) | 40 µM (active) | 12.3 µM (active) and 6.92 µM (active) | 15.9 µM (active) and 20 µM (active)
CCOP(=S)(OCC)OP(=S)(OCC)OCC | 10.3 µM (active) and 11.2 µM (active) | 36.5 µM (active) and 20 µM (active) | inactive | 8.18 µM (active) and 17.8 µM (active) | 32.6 µM (active) and 35.6 µM (active) |  | inactive | 
